# Experimental data as given in PubChem BioAssay (NCATS).
# Inconclusive results are not listed. Where a call stands in place of a potency, no number is given. Activity calls are given as the source filed them. Unless noted, calls come from the whole dose curve; as a rule, active = well fitted curve in the direction sought with a large enough effect; inconclusive = small, poorly fitted or top-dose-only effect, or another doubt; inactive = no such curve, though single readings can be large; an effect the other way counts as inactive or inconclusive. Numbered stars: 1 amine (or outer) side, 2 acyl side, 3 side chain; on linkers, the order of the positions; unused ones are H or OH. Bridge positions count the residues as written; N and C are the ends. Square brackets hold non-standard residues; d marks the D form. Peptide text beside a SMILES is read from it. * marks the point of attachment. ξ: configuration not given here. ΔAla(E,3-NHCONH2) = NC(=O)N/C=C(/N)C(=O)O; X1 = NC1=NCCC(C(N[*:1])C(=O)[*:2])N1; ξβ3hOrn = NCCCC(N)CC(=O)*; Dap = NC[CH](N)C(=O)O
# Experiments:
# [1] = target: Cytochrome P450 3A4 (Homo sapiens) (UniProt P08684); experiment: qHTS Assay for Inhibitors and Substrates of Cytochrome P450 3A4 (AID 884); note: nearly all actives have a fitted effect of over 50% in size
# Procedure, shortened: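 20 nM human CYP3A4 with 25 uM Luciferin-PPXE (at KM) in 200 mM KPO4, preincubated 10 min with compound; NADPH regeneration started a 60 min RT reaction. Luciferin detected by luminescence, normalized to 57 uM ketoconazole as full inhibition.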
# [2] = Confirmation and Secondary Assay for Modulators of Hemoglobin Beta Chain Splicing at IVS2 654 locus (AID 910);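 note: per-well total GFP intensity by laser scanning cytometry after 2-day treatment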
# Procedure, shortened: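 HeLa cells stably carrying EGFP interrupted by mutant beta-globin IVS2-654 intron (CMV-driven) were treated with compound for 2 days at 37C; corrected splicing was scored as total peak GFP intensity per well (488 nm excitation, 500-520 nm emission).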
# [3] = Confirmation and Secondary Assay for Modulators of Hemoglobin Beta Chain Splicing at IVS2 705 locus (AID 930);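 note: HeLa cells stably expressing the EGFP-705 splicing reporter; GFP fluorescence per well restored by corrected splicing of the IVS2-705 intron in EGFP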
# Procedure, shortened: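 HeLa IVS2-705 EGFP reporter cells, 500/well, compound 2 d at 37C; correct splicing yields fluorescent EGFP. Control: 500 nM antisense PNA. Read-out: total peak GFP intensity.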
# [4] = qHTS Assay for Lipid Storage Modulators (AID 1519; calls by dose curve); conditions: Drosophila S3 cells, BODIPY lipid droplet/cell ratio, laser cytometry, cells loaded with oleic acid; for activity change, negative = inhibition: at 57.5 µM (top of the series)
# Procedure, shortened: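 Cells seeded at 5,000 per well were treated with compounds over a concentration series and loaded with oleic acid (400 uM, as added). Lipid droplet fluorescence (488 nm excitation, 500-530 nm channel) was read by laser-scanning cytometry and normalized to 20 uM Triacsin C.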
# [5] = target: Ubiquitin carboxyl-terminal hydrolase 1 (Homo sapiens) (UniProt O94782); experiment: Inhibitors of USP1/UAF1: Pilot qHTS (AID 504865);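 note: rhodamine fluorescence freed from ubiquitin-rhodamine substrate followed over time; top concentration of the series differs between compounds; nearly all actives have a fitted effect of over 35% in size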
# Procedure, shortened: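 Enzyme-free wells gave the negative control, while test wells held 1nM USP1/UAF1 preincubated with compound for 15 min at room temperature. Ub-Rho at 150nM final started the reaction, and fluorescence at 480/540 nm was recorded kinetically.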
# [6] = measured here: cell count channel max response
# [7] = measured here: lipid channel max response
# Chain of Ubiquitin carboxyl-terminal hydrolase 1 (Homo sapiens) (O94782 whole entry, looked up): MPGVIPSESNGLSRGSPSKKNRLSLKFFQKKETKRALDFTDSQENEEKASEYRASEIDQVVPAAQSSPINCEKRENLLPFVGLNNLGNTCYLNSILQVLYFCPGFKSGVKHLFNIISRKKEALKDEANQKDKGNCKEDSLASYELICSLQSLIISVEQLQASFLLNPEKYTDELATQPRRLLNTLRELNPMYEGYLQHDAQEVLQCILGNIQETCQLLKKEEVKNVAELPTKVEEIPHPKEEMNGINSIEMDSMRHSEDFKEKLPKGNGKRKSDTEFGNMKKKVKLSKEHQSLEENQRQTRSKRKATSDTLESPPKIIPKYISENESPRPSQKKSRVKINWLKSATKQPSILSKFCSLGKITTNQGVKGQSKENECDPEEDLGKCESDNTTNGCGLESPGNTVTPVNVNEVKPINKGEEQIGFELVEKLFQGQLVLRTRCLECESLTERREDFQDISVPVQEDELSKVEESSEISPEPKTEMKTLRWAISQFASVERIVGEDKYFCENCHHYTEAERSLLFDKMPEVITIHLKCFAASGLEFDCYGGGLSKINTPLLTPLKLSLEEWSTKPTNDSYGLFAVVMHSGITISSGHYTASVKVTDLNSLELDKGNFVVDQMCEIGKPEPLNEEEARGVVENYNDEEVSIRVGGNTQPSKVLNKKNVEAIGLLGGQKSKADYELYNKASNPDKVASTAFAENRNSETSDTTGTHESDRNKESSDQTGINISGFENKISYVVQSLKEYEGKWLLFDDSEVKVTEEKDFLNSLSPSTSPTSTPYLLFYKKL
# Chain of Cytochrome P450 3A4 (Homo sapiens) (P08684 whole entry, looked up): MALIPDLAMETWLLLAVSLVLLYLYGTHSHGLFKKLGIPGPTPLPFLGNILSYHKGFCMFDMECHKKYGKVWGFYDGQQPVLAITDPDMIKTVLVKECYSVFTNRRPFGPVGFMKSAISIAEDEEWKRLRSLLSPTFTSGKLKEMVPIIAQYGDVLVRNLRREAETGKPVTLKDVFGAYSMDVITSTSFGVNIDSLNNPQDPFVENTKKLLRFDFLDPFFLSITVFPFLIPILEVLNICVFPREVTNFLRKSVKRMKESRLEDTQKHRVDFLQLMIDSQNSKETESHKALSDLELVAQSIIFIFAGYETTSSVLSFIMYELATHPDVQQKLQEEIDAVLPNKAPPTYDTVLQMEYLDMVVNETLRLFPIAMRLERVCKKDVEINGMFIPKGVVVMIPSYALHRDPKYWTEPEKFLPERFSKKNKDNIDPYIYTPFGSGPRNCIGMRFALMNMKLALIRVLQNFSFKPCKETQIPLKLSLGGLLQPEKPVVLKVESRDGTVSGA
SMILES,Potency [1],Potency [2],Potency [3],"activity change, negative = inhibition [4]","max response [4, 6] [%]","max response [4, 7] [%]",Potency [5]
CC(=O)O[C@@]1(C(C)=O)CCC2C3C=C(Cl)C4=CC(=O)C5CC5[C@@]4(C)C3CC[C@]21C (stereo partly drawn),inactive,inactive,inactive,2.54% (inactive),-3.69,0.864,inactive
Nc1nc2[nH]c(=O)c(=O)[nH]c2c(=O)[nH]1,inactive,inactive,inactive,4.12% (inactive),1.82,6.32,inactive
CCOc1ccc(C(=O)c2ccc(O)c(O)c2O)cc1,inactive,inactive,inactive,4.84% (inactive),-5.66,-2.36,inactive
NC(N)=NCCCC(NC(=O)C(N)Cc1ccc(O)cc1)C(=O)O (stereo not drawn),inactive,inactive,inactive,5.19% (inactive),20.9,29,inactive
O=C(O)c1ccc2c(c1)OCO2,inactive,inactive,inactive,6.55% (inactive),14.4,22.7,inactive
O=C(Oc1cc(OC(=O)c2ccccc2)c2c(c1)OC(c1ccc(OC(=O)c3ccccc3)c(OC(=O)c3ccccc3)c1)[C@@H](OC(=O)c1ccccc1)C2)c1ccccc1 (stereo partly drawn),inactive,inactive,inactive,-8.04% (inactive),23.3,15.7,inactive
Nc1nc2[nH]c(=O)[nH]c2c(=O)[nH]1,inactive,inactive,inactive,-0.21% (inactive),10.7,11.7,inactive
C[N+]1(C)CC(O)[C@H](C(=O)[O-])C1 (stereo partly drawn),inactive,inactive,inactive,1.35% (inactive),0.129,0.467,inactive
CN(C)C1C(=O)C(C(N)=O)=C(O)[C@@]2(O)C(=O)C3=C(O)c4c(O)ccc(Cl)c4C(O)[C@H]3C[C@@H]12 (stereo partly drawn),inactive,inactive,inactive,5.54% (inactive),25.6,35.5,inactive
C#CCCCCCCCCCCCC(=O)CC(O)COC(C)=O (stereo not drawn),inactive,inactive,inactive,3.5% (inactive),13.4,17.1,inactive
OCC1OC(n2cnc3c(NCc4ccco4)ncnc32)C(O)C1O (stereo not drawn),inactive,inactive,inactive,-0.247% (inactive),-4.44,-3.92,inactive
CC1CCC(C(C)C)[C@H](OC(=O)c2ccccc2)C1 (stereo partly drawn),inactive,inactive,inactive,5.46% (inactive),10.9,15.1,inactive
C=C(C)C1COc2cc3oc(=O)ccc3cc2O1 (stereo not drawn),inactive,inactive,inactive,14.3% (inactive),12.5,28.8,inactive
Cc1c(O)cc(O)c2c(=O)c(-c3ccc(O)cc3)coc12,inactive,inactive,inactive,8.55% (inactive),16.6,28,inactive
C=C1C(N)CC2CC1C2(C)C (stereo not drawn),inactive,inactive,inactive,1.08% (inactive),14,14.9,inactive
O=C/C=C/c1ccc(O)cc1,inactive,inactive,inactive,4.82% (inactive),10.7,16.6,inactive
"NCCCC(N)CC(=O)NCC1NC(=O)C(CO)NC(=O)C(N)CNC(=O)C(C2CCN=C(N)N2)NC(=O)/C(=C\NC(N)=O)NC1=O (stereo not drawn) (H-[Dap]S[Dap](ξβ3hOrn)[ΔAla(E,3-NHCONH2)][X1]; lactam 1-C; configuration not given here)",inactive,inactive,inactive,2.39% (inactive),15.4,21.2,inactive
CC(=O)OCC(=O)C1CCC2C3CC=C4CC(O)CC[C@@]4(C)C3CC[C@]12C (stereo partly drawn),inactive,inactive,inactive,8.84% (inactive),22.6,38.3,inactive
CC1CC[C@@]2(OC1)OC1CC3C4CC=C5CC(O)CC[C@@]5(C)C4CC[C@]3(C)C1C2C (stereo partly drawn),inactive,inactive,inactive,5.92% (inactive),10.1,19,inactive
CCC1OC(=O)C(C)[C@@H](O[C@H]2C[C@@](C)(OC)C(O)C(C)O2)C(C)[C@@H](O[C@@H]2OC(C)CC(N(C)C)C2O)[C@](C)(O)CC(C)/C(=N\OCOCCOC)[C@H](C)C(O)[C@]1(C)O (stereo partly drawn),inactive,inactive,inactive,7.24% (inactive),27.8,41,inactive
CC(=O)OC/C=C(\C)CC/C=C(\C)CC/C=C(\C)CC/C=C(\C)CC/C=C(\C)CC/C=C(\C)CC/C=C(\C)CC/C=C(\C)CCC=C(C)C,inactive,inactive,inactive,1.76% (inactive),7.11,8.78,inactive
C=CCSCC(N)C(=O)O (stereo not drawn),inactive,inactive,inactive,7.56% (inactive),17.4,25.7,inactive
CC(C(=O)O)C1CCC2C3CC=C4CC(O)CC[C@@]4(C)C3CC[C@]12C (stereo partly drawn),inactive,inactive,inactive,4.4% (inactive),6.91,12.2,inactive
CC(=O)OCC(OC(C)=O)C(OC(C)=O)C(OC(C)=O)C(OC(C)=O)C(COC(C)=O)OC(C)=O (stereo not drawn),inactive,inactive,inactive,10.5% (inactive),5.07,17.8,inactive
